# “And” between values parts separate entries of the source, which are not always exact repeats. Identical values can stand only once. The campaign covered roughly 5,500 compounds. About 2,000 (36%) were called active. Not shown: some 18% with an inconclusive outcome. Cut-off read from the data, not from the text of the source: active = normalized growth mostly below about 0.91 (no sharp cut-off); inconclusive = no clear call, values can overlap the other calls; inactive = mostly above about 0.92. This is one part of the list. A structure can be active in one record and inactive in another.
# Test: chemical genetic growth profiling, strain panel (AID 1159580);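 note: tested at 20 µM; growth read once vehicle control cultures reached saturation at 30 °C; 1 = growth at the plate median or of vehicle wells; lower values mean less growth of the strain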
# Conditions: S. cerevisiae deletion strains, growth OD
smiles,measurement,setting,value
CC(C)COCC(CN(Cc1ccccc1)c1ccccc1)N1CCCC1 (stereo not given),normalized growth,"locus YAL013W, strain DEP1, stronger effect = lower value",0.871 (active)
same,normalized growth,"locus YAL021C, strain ccr4, stronger effect = lower value",0.962 (inactive)
same,normalized growth,"locus YAL026C, strain drs2, stronger effect = lower value",1.01 (inactive)
same,normalized growth,"locus YAL030W, strain snc1, stronger effect = lower value",1.03 (inactive)
same,normalized growth,"locus YAL040C, strain CLN3, stronger effect = lower value",1.09 (inactive)
same,normalized growth,"locus YBL061C, strain skt5, stronger effect = lower value",1.04 (inactive)
same,normalized growth,"locus YBR009C, strain hhf1, stronger effect = lower value",1 (inactive)
same,normalized growth,"locus YBR021W, strain FUR4, stronger effect = lower value",0.594 (active)
same,normalized growth,"locus YBR023C, strain chs3, stronger effect = lower value",1.02 (inactive)
same,normalized growth,"locus YBR171W, strain sec66, stronger effect = lower value",1.06 (inactive)
same,normalized growth,"locus YBR229C, strain ROT2, stronger effect = lower value",0.953 (inactive)
same,normalized growth,"locus YBR231C, strain swc5, stronger effect = lower value",1.01 (inactive)
same,normalized growth,"locus YBR279W, strain paf1, stronger effect = lower value",1.04 (inactive)
same,normalized growth,"locus YCL011C, strain gbp2, stronger effect = lower value",1.02 (inactive)
same,normalized growth,"locus YCL016C, strain dcc1, stronger effect = lower value",1.02 (inactive)
same,normalized growth,"locus YCL029C, strain bik1, stronger effect = lower value",0.978 (inactive)
same,normalized growth,"locus YCL061C, strain MRC1 (second series), stronger effect = lower value",1.01 (inactive)
same,normalized growth,"locus YCL061C, strain MRC1, stronger effect = lower value",1.02 (inactive)
same,normalized growth,"locus YCL069W, strain vba3, stronger effect = lower value",1.05 (inactive)
same,normalized growth,"locus YCR088W, strain abp1, stronger effect = lower value",1.04 (inactive)
same,normalized growth,"locus YDL005C, strain med2, stronger effect = lower value",1.05 (inactive)
same,normalized growth,"locus YDL035C, strain GPR1, stronger effect = lower value",0.864 (inactive)
same,normalized growth,"locus YDL040C, strain nat1, stronger effect = lower value",1.02 (inactive)
same,normalized growth,"locus YDL074C, strain BRE1, stronger effect = lower value",0.694 (active)
same,normalized growth,"locus YDL101C, strain DUN1, stronger effect = lower value",0.926 (inactive)
same,normalized growth,"locus YDL134C, strain PPH21, stronger effect = lower value",0.9 (inactive)
same,normalized growth,"locus YDL185W, strain tfp1, stronger effect = lower value",0.978 (inactive)
same,normalized growth,"locus YDL192W, strain arf1, stronger effect = lower value",0.977 (inactive)
same,normalized growth,"locus YDR001C, strain nth1, stronger effect = lower value",1.03 (inactive)
same,normalized growth,"locus YDR069C, strain doa4, stronger effect = lower value",1.02 (inactive)
same,normalized growth,"locus YDR101C, strain arx1, stronger effect = lower value",0.929 (inactive)
same,normalized growth,"locus YDR137W, strain rgp1, stronger effect = lower value",1.1 (inactive)
same,normalized growth,"locus YDR150W, strain NUM1, stronger effect = lower value",0.965 (inactive)
same,normalized growth,"locus YDR159W, strain sac3, stronger effect = lower value",1.03 (inactive)
same,normalized growth,"locus YDR162C, strain NBP2, stronger effect = lower value",0.802 (active)
same,normalized growth,"locus YDR195W, strain ref2",1.07 (inactive)
same,normalized growth,"locus YDR297W, strain sur2, stronger effect = lower value",1.02 (inactive)
same,normalized growth,"locus YDR318W, strain mcm21, stronger effect = lower value",0.947 (inactive)
same,normalized growth,"locus YDR334W, strain swr1, stronger effect = lower value",1.03 (inactive)
same,normalized growth,"locus YDR335W, strain msn5, stronger effect = lower value",1.06 (inactive)
same,normalized growth,"locus YDR388W, stronger effect = lower value",0.814 (active)
same,normalized growth,"locus YDR392W, strain spt3, stronger effect = lower value",0.934 (inactive)
same,normalized growth,"locus YDR502C, strain sam2, stronger effect = lower value",0.914 (active)
same,normalized growth,"locus YEL003W, strain gim4, stronger effect = lower value",1.04 (inactive)
same,normalized growth,"locus YEL037C, strain rad23, stronger effect = lower value",1.03 (inactive)
same,normalized growth,"locus YEL061C, strain CIN8 (second series), stronger effect = lower value",1.03 (inactive)
same,normalized growth,"locus YEL061C, strain CIN8, stronger effect = lower value",0.973 (inactive)
same,normalized growth,"locus YER002W, strain NOP16, stronger effect = lower value",1.02 (inactive)
same,normalized growth,"locus YER015W, strain faa2, stronger effect = lower value",1.01 (inactive)
same,normalized growth,"locus YER016W, strain bim1, stronger effect = lower value",1.02 (inactive)
same,normalized growth,"locus YER110C, stronger effect = lower value",0.96 (inactive)
same,normalized growth,"locus YER111C, strain swi4, stronger effect = lower value",1.06 (inactive)
same,normalized growth,"locus YER155C, strain BEM2 (second series), stronger effect = lower value",0.884 (inactive)
same,normalized growth,"locus YER155C, strain BEM2, stronger effect = lower value",1.02 (inactive)
same,normalized growth,"locus YER167W, strain BCK2, stronger effect = lower value",0.958 (inactive)
same,normalized growth,"locus YFR010W, strain ubp6, stronger effect = lower value",0.998 (inactive)
same,normalized growth,"locus YGL078C, strain dbp3, stronger effect = lower value",0.978 (inactive)
same,normalized growth,"locus YGL086W, strain mad1, stronger effect = lower value",0.903 (active)
same,normalized growth,"locus YGL167C, strain pmr1, stronger effect = lower value",1.04 (inactive)
same,normalized growth,"locus YGL173C, strain kem1, stronger effect = lower value",1.01 (inactive)
same,normalized growth,"locus YGL227W, strain vid30, stronger effect = lower value",1.03 (inactive)
same,normalized growth,"locus YGL240W, strain doc1, stronger effect = lower value",0.99 (inactive)
same,normalized growth,"locus YGL248W, strain PDE1, stronger effect = lower value",0.849 (active)
same,normalized growth,"locus YGL253W, strain hxk2, stronger effect = lower value",1.05 (inactive)
same,normalized growth,"locus YGR078C, strain PAC10, stronger effect = lower value",0.786 (active) and 0.987 (inactive)
same,normalized growth,"locus YGR135W, strain pre9, stronger effect = lower value",0.849 (active)
same,normalized growth,"locus YGR229C, strain SMI1, stronger effect = lower value",0.434 (active)
same,normalized growth,"locus YGR252W, strain gcn5, stronger effect = lower value",0.734 (active)
same,normalized growth,"locus YHR013C, strain ard1, stronger effect = lower value",1.03 (inactive)
same,normalized growth,"locus YHR027C, strain rpn1, stronger effect = lower value",1 (inactive)
same,normalized growth,"locus YHR030C, strain SLT2, stronger effect = lower value",0.771 (active) and 0.959 (inactive)
same,normalized growth,"locus YHR079C, strain IRE1 (second series), stronger effect = lower value",0.972 (inactive)
same,normalized growth,"locus YHR079C, strain IRE1, stronger effect = lower value",0.998 (inactive)
same,normalized growth,"locus YHR094C, strain hxt1, stronger effect = lower value",0.987 (inactive)
same,normalized growth,"locus YHR129C, strain ARP1, stronger effect = lower value",0.949 (inactive)
same,normalized growth,"locus YHR142W, strain chs7, stronger effect = lower value",1.04 (inactive)
same,normalized growth,"locus YHR200W, strain rpn10, stronger effect = lower value",0.975 (inactive)
same,normalized growth,"locus YIL066C, strain RNR3, stronger effect = lower value",0.809 (active)
same,normalized growth,"locus YIL073C, strain SPO22, stronger effect = lower value",1.3 (inactive)
same,normalized growth,"locus YIL125W, strain kgd1, stronger effect = lower value",0.991 (inactive)
same,normalized growth,"locus YIR030C, strain dcg1, stronger effect = lower value",0.98 (inactive)
same,normalized growth,"locus YJL092W, strain hpr5, stronger effect = lower value",1.01 (inactive)
same,normalized growth,"locus YJL095W, strain BCK1 (second series), stronger effect = lower value",1 (inactive)
same,normalized growth,"locus YJL095W, strain BCK1, stronger effect = lower value",0.587 (active) and 0.983 (inactive)
same,normalized growth,"locus YJL115W, strain asf1, stronger effect = lower value",1.04 (inactive)
same,normalized growth,"locus YJL129C, strain trk1, stronger effect = lower value",1.06 (inactive)
same,normalized growth,"locus YJL134W, strain LCB3, stronger effect = lower value",0.988 (inactive)
same,normalized growth,"locus YJL154C, strain vps35, stronger effect = lower value",1.04 (inactive)
same,normalized growth,"locus YJL164C, strain tpk1, stronger effect = lower value",1.01 (inactive)
same,normalized growth,"locus YJL166W, strain qcr8, stronger effect = lower value",1.01 (inactive)
same,normalized growth,"locus YJL168C, strain set2, stronger effect = lower value",0.989 (inactive)
same,normalized growth,"locus YJL187C, strain SWE1 (second series), stronger effect = lower value",0.801 (active)
same,normalized growth,"locus YJL187C, strain SWE1, stronger effect = lower value",1.03 (inactive)
same,normalized growth,"locus YJR043C, strain POL32, stronger effect = lower value",0.996 (inactive)
same,normalized growth,"locus YJR066W, strain TOR1, stronger effect = lower value",0.948 (inactive)
